In PubChem BioAssay (NCATS):
“And” between values parts separate entries of the source, which are not always exact repeats. Equal values may be shown once. Results filed as inconclusive are left out. Where a call stands in place of a potency, no number is given. A number with no mark means an inactive call. The source made the active and inactive calls. Calls follow the shape of the dose curve; as a rule, active = well fitted curve in the direction sought with a large enough effect; inconclusive = small, poorly fitted or top-dose-only effect, or another doubt; inactive = no such curve, though single readings can be large; an effect the other way counts as inactive or inconclusive.

Experiments:
[1] = Viability qHTS for spleen associated tyrosine kinase inhibitor (SYKi) naive MV4-11 cells (AID 1963823); also: nearly all actives have a fitted effect of over 40% in size
Procedure, shortened: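 Compounds were dispensed acoustically onto plates, MV4-11 cells (SYKi-naive) added at 500 per well, and plates incubated 72 hr at 37 C. CellTiter-Glo was added and luminescence measured after 10 min.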

[2] = Viability qHTS for spleen associated tyrosine kinase inhibitor (SYKi) drug resistant MV4-11 cells (AID 1963824); also: nearly all actives have a fitted effect of over 35% in size
Procedure, shortened: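 CellTiter-Glo luminescence, read 10 min after reagent addition, reports viability after a 72 hr compound exposure. Cells are an MV4-11 line made resistant to SYK inhibition, seeded at 500 per well onto compound-containing plates.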

[3] = Quantitative highthroughput screen to assess conditional lethalithy of NOMO1 cells grown in RPMI1640 with untreated serum (RPMI+s) (AID 1963876); also: nearly all actives have a fitted effect of over 35% in size
Procedure, shortened: (§1)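 Each medium arm—HPLM with 10% dialyzed FBS, or RPMI1640 with 5 mM glucose and 10% untreated or dialyzed FBS—was screened against an 11-point, 3-fold compound titration for 48 h at 37 °C, with CellTiter-Glo luminescence as endpoint.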

[4] = Quantitative highthroughput screen to assess conditional lethalithy of NOMO1 cells grown in RPMI1640 with dialyzed fetal bovine serum (RPMI+ds) (AID 1963877); also: nearly all actives have a fitted effect of over 30% in size; as to Viability: series mostly up to about 46 µM
Procedure, shortened: as §1

[5] = Quantitative highthroughput screen to assess conditional lethalithy of P12 Ichikawa cells grown in Human Plasma-Like Medium with dialyzed fetal bovine serum (HPLM+ds) (AID 1963879); details: Potency: viability; also: nearly all actives have a fitted effect of over 35% in size; as to Viability: series mostly up to about 46 µM
Procedure, shortened: as §1

[6] = Quantitative highthroughput screen to assess conditional lethalithy of P12 Ichikawa cells grown in RPMI1640 with dialyzed fetal bovine serum (RPMI+ds) (AID 1963880); details: Potency: P12-Ichikawa viability; also: nearly all actives have a fitted effect of over 35% in size
Procedure, shortened: as §1

[7] = Quantitative highthroughput screen to assess conditional lethalithy of P12 Ichikawa cells grown in RPMI1640 with untreated serum (RPMI+s) (AID 1963881); details: Potency: viability; also: nearly all actives have a fitted effect of over 35% in size; as to Viability: series mostly up to about 46 µM
Procedure, shortened: as §1

[8] = Quantitative highthroughput screen to assess conditional lethalithy of SEM cells grown in Human Plasma-Like Medium with dialyzed fetal bovine serum (HPLM+ds) (AID 1963882); also: nearly all actives have a fitted effect of over 35% in size; as to Viability: series mostly up to about 46 µM
Procedure, shortened: as §1

[9] = Quantitative highthroughput screen to assess conditional lethalithy of SEM cells grown in RPMI1640 with unreated serum (RPMI+s) (AID 1963883); also: nearly all actives have a fitted effect of over 35% in size
Procedure, shortened: as §1

[10] = Quantitative highthroughput screen to assess conditional lethalithy of SEM cells grown in RPMI1640 with dialyzed fetal bovine serum (RPMI+ds) (AID 1963884); also: nearly all actives have a fitted effect of over 35% in size; as to Viability: series mostly up to about 46 µM
Procedure, shortened: as §1

[11] = Cellular viability qHTS for adrenocortical cancer (ACC) cell line SW-13 (AID 1963989); details: SW-13 ACC cells viability, CellTiter-Glo, 48 h; activity (max response): stronger effect = lower value; also: nearly all actives have a fitted effect of over 65% in size;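 as to activity (max response): cells grown in serum-free medium with ITS supplement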
Procedure, shortened: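 48 h treatment, SW-13 in ITS/DMEM serum-free; doses up to 46 uM; readout CellTiter-Glo luminescence; curve fit four-parameter logistic.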

[12] = Cellular viability qHTS for adrenocortical cancer (ACC) cell line NCI-H295R (AID 1963990); also: nearly all actives have a fitted effect of over 60% in size
Procedure, shortened: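 Compound titrations (up to 46 uM final) are applied to NCI-H295R cultures for 48 h at 37C. Viable cell number is estimated by CellTiter-Glo signal, normalised to DMSO and doxorubicin controls.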

[13] = Quantitative highthroughput screen to assess conditional lethalithy of NOMO1 cells grown in Human Plasma-Like Medium with dialyzed fetal bovine serum (HPLM+ds) (AID 1963878); also: nearly all actives have a fitted effect of over 35% in size
Procedure, shortened: as §1
Potency is read from the fitted curve at half-maximal effect.

SMILES | Potency [1] | Potency [2] | Potency [3] | Potency [4] | Potency [5] | Potency [6] | Potency [7] | Potency [8] | Potency [9] | Potency [10] | activity (max response) [11] | Potency [12] | Potency [11] | Potency [13]
Cc1cc2c(s1)Nc1ccccc1N=C2N1CCN(C)CC1 | 20.6 µM (active) | 23.1 µM (active) | inactive | inactive | inactive | inactive | inactive | inactive | inactive | inactive | -7.86% | inactive |  | 
CC(c1cc2ccccc2s1)N(O)C(N)=O (configuration not stated) | inactive | inactive | inactive | inactive | inactive | inactive | inactive |  |  | inactive | -61.3% | inactive |  | 
NC(=O)Nc1cc(-c2cccc(F)c2)sc1C(=O)N[C@H]1CCCNC1 | inactive | inactive | 1.05 µM (active) | 0.59 µM (active) | 1.87 µM (active) | 1.18 µM (active) | 1.18 µM (active) |  | 0.0074 µM (active) |  |  | 0.794 µM (active) | 1.78 µM (active) | 
COc1cc(C[C@@H](CO)[C@H](CO)Cc2ccc(O)c(OC)c2)ccc1O | inactive | inactive | inactive | inactive | inactive | inactive | inactive | inactive | inactive |  | -8.41% | inactive |  | 
COc1ccc(-n2nc(C(N)=O)c3c2C(=O)N(c2ccc(N4CCCCC4=O)cc2)CC3)cc1 | inactive | inactive | 0.118 µM (active) | 0.235 µM (active) | 2.64 µM (active) | 2.96 µM (active) | 2.64 µM (active) | inactive | inactive | inactive | -9.7% | inactive |  | 
Cc1ncc([N+](=O)[O-])n1CC(C)O (configuration not stated) | inactive | inactive | inactive | inactive | inactive | inactive | inactive |  |  |  | -11% | inactive |  | 
CC(C)[C@H](N)C(=O)OCCOCn1cnc2c(=O)[nH]c(N)nc21 | 5.9 µM (active) | inactive | inactive | inactive |  | inactive |  | inactive | inactive | inactive |  | inactive |  | 
C[C@@]1(c2cc(-c3cncnc3)c(F)cc2F)CCSC(N)=N1 | inactive | 23.5 µM (active) | 1.66 µM (active) |  | 10.5 µM (active) | 16.6 µM (active) | 11.8 µM (active) |  | 7.43 µM (active) | 16.6 µM (active) | -2.1% | inactive |  | 3.72 µM (active)
CC(C)OC(=O)C1=CN(C(=O)c2ccc(F)c(F)c2)CC(C)(C)c2c1[nH]c1ccccc21 | 8.33 µM (active) | 13.2 µM (active) | inactive |  | inactive | inactive | inactive | inactive | inactive | inactive | -5.24% | inactive |  | inactive
Cc1ccc(S(=O)(=O)N[C@@H](Cc2ccccc2)C(=O)CCl)cc1 | 9.34 µM (active) | 8.33 µM (active) | inactive | inactive |  |  |  |  |  |  |  | 22.4 µM (active) |  | 
O=C(Nc1cccc(Cl)c1)Nc1ncc(CCNc2ncnc3ccsc23)s1 | 0.0206 µM (active) | 0.0326 µM (active) | 0.296 µM (active) | 0.332 µM (active) | 0.372 µM (active) |  | 0.418 µM (active) |  | 0.209 µM (active) | 0.209 µM (active) |  | 3.55 µM (active) |  | 
O=C(O)CCCCCC(=O)NN=C1CCCC1 | inactive | inactive | inactive | inactive |  | inactive | inactive | inactive | inactive | inactive | 2.29% | inactive |  | 
COc1ccc2cc([C@H](C)C(=O)O)ccc2c1 | inactive | inactive | inactive | inactive | inactive |  | inactive |  | 9.35 µM (active) | 10.5 µM (active) | 13.9% and -10.9% | inactive |  | 
Cn1c(N2CCCCS2(=O)=O)nc(C(=O)NCc2ccc(F)cc2)c(O)c1=O | inactive | inactive | inactive |  | inactive | inactive | inactive | inactive | inactive | inactive |  |  |  | inactive
COC(=O)Nc1cc(Nc2cc(NC3CC3)c3ncc(C#N)n3n2)c(Cl)c(N2CCN(C)CC2)c1 | 0.417 µM (active) | 0.662 µM (active) | 9.33 µM (active) | 7.41 µM (active) |  | 11.7 µM (active) | 14.8 µM (active) | 4.17 µM (active) | 2.63 µM (active) | 2.34 µM (active) |  | 2.24 µM (active) | 2.82 µM (active) | 
